DAX1 inh-1 – DAX1 (NR0B1) inhibitors, primary screen, cell-based, HEK293, Gal4-DAX1, luciferase luminescence; Nuclear receptor subfamily 0 group B member 1 (Homo sapiens), P51843; HEK293 Gal4-DAX1 luciferase reporter; inhibition, % at 6.75 µM; 0.99% of 340,000 active; AID 504766, 2011;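 active = inhibition above the mean over all tested compounds plus 3 SD, cut at about 4.2% in these data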;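 also: 0% = DAX1-transfected cells with DMSO and 100% = empty-vector control cells with DMSO; inhibition shows as a rise in luminescence from relieved DAX1 repression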
Target sequence (P51843 207-470 limits assumed): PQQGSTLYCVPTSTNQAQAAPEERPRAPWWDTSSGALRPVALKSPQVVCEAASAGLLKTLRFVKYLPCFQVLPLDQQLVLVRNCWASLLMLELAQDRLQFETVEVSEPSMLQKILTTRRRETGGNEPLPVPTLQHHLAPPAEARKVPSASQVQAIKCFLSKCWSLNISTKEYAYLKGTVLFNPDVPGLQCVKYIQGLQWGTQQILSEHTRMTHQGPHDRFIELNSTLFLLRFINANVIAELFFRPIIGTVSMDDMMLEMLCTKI
hgDAF12 agonist – H. glycines DAF-12 receptor agonists, primary screen, cell-based, luminescence, HEK293, GAL4 fusion, UAS-luciferase; HEK293 GAL4-hgDAF12 UAS-luciferase reporter, agonist luminescence; normalized to butyrate control; 1.8% of 370,000 active; activation, % at 6.8 µM;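 active = activation above a cutoff set at the mean of all screened compounds plus 3 SD, cut at about 10% in these data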;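 also: 0% = DMSO wells and 100% = sodium butyrate wells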
hcDAF-12 act – H. contortus DAF-12 nuclear receptor activators, primary screen, cell-based, luminescence, HEK293, lit1-tk-luc reporter; HEK293 hcDAF-12 lit1-tk-luc reporter; 0% DMSO, 100% Δ7-dafachronic acid; activation, % at 6.8 µM; 1.4% of 370,000 active;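 active = activation above the mean of all tested compounds plus 3 SD, cut at about 5.5% in these data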;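 also: 100% = response to 3 µM Δ7-dafachronic acid high control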
DAX1 inh-2 – DAX1 (NR0B1) inhibitors on StAR promoter, primary screen, cell-based, luminescence, SF-1 (NR5A1), full-length DAX-1 | inhibition, % at 6.8 µM | HEK293T StAR-luciferase reporter, SF-1/DAX-1 repression relief | 1.1% of 370,000 active;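 active = inhibition above the mean over all tested compounds plus 3 SD, cut at about 3.6% in these data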;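 also: 0% = DAX-1 cells with DMSO and 100% = cells lacking DAX-1 with DMSO; higher inhibition means more luminescence from relief of DAX-1 repression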
ssDAF12 agonist – S. stercoralis DAF-12 nuclear receptor activators, primary screen, cell-based, luminescence, HEK293, GRIP1 co-expression, lit1-tk-luc; Nuclear hormone receptor DAF-12 (Strongyloides stercoralis); HEK293 ssDAF-12/GRIP1 lit1-tk-luc reporter; % of 3 µM dafachronic acid response; activation, % at 6.8 µM; 1% of 370,000 active;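 active = activation above the mean over all tested compounds plus 3 SD, cut at about 0.9% in these data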;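 also: 0% = DMSO-only wells and 100% = 3 µM delta7-dafachronic acid wells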
DAX1 conf – DAX1 (NR0B1) inhibitors relieving SF-1 repression, confirmation, cell-based, luminescence, HEK293T, full-length DAX-1, SF-1 activated StAR promoter. shares compounds with DAX1 inh-2. HEK293T StAR-promoter luciferase reporter, SF-1/DAX-1 repression. inhibition, % at 6.8 µM. 87% of 2,400 active. AID 652134, 2013;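 active = inhibition above the average of every tested compound plus 3 SD, cut at about 3.8% in these data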;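 also: 0% = DAX-1 cells with DMSO and 100% = no DAX-1 control cells with DMSO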
SF1 mutant ctr – StAR reporter signal changes without DAX1, counter-screen for DAX1 inhibitor project, cell-based, luminescence, AF-2 mutant SF-1, transactivation; inhibition, % at 6.8 µM; shares compounds with DAX1 inh-2; HEK293 StAR-luciferase, SF-1 AF2 mutant; 78% of 2,400 active; AID 652136, 2013;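 active = inhibition above the mean of all tested compounds plus 3 SD, cut at about 3% in these data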;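 also: 0% = DAX-1 transfected cells with DMSO and 100% = cells without DAX-1 with DMSO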
An asterisk follows results filed as active; . = not tested or not shown. Hits are enriched below; roughly 4.1% of the tested compounds scored in any of these assays.

SMILES	DAX1 inh-1	hgDAF12 agonist	hcDAF-12 act	DAX1 inh-2	ssDAF12 agonist	DAX1 conf	SF1 mutant ctr
CC(C)NC(=O)C1(C)CCCN1C/C=C/c1ccccc1 (configuration not stated)	.	-0.4	-1.1	0.9	-0.9	.	.
CSCCCNC(=O)c1oc(=O)c2ccccc2c1-c1ccc(C)cc1	.	3.4	-1.3	-1.7	-1.3	.	.
CCOc1ccc(-n2c(SCC(=O)Nc3cccc4ccccc34)nnc2-c2ccncc2)cc1	.	-0.5	-2.0	-2.6	-0.2	.	.
CC(=O)c1cc(F)ccc1OCC(=O)Nc1ccc2c(c1)OCO2	1.4	10.7*	4.1	10.8*	1.0*	12.0*	6.3*
Cc1ccn2cc(-c3ccc4c(c3)NC(=O)CO4)nc2c1	1.1	10.8*	1.4	5.3*	-0.9	8.6*	6.0*
COC(=O)c1ccc2c(c1)c(C#Cc1ccccc1)c(-c1ccccc1)n2C	0.0	6.7	1.8	4.7*	-1.0	1.8	1.8
COc1c(Cl)cnn(-c2cccc(C)c2)c1=O	1.4	0.3	-0.6	0.1	-0.5	.	.
CC(=O)Nc1nc(-c2ccc(-c3ccccc3)cc2)cs1	2.0	3.9	1.3	4.5*	-0.6	5.9*	4.5*
CN1CCN(c2ccc(NC(=O)c3ccc(Br)o3)cc2)CC1	1.1	12.1*	3.5	6.2*	0.5	8.3*	6.1*
O=C(c1ccoc1)N1CCN(c2cc(-c3ccco3)nc3cc(-c4ccco4)nn23)CC1	.	-6.0	-3.8	.	-1.6	.	.
COc1ccc2c(c1C(=O)/C=C/c1ccccc1)OC(C)(C)C=C2	.	1.0	-2.5	.	-1.4	.	.
Cc1nn(Cc2cccc(F)c2)c(C)c1NC(=O)c1ccc(COc2ccccc2Cl)cc1	-2.8	-5.5	-4.1	-1.4	-2.5	.	.
CCCC1CCC2(CCCN2CCOC(=O)Nc2ccc(F)cc2)CC1 (configuration not stated)	.	3.3	-1.4	.	-1.9	.	.
Cc1ccc(S(=O)(=O)N(C)C)cc1NC(=O)COC(=O)/C=C/c1ccc2ccccc2n1	0.3	3.2	1.4	5.0*	-0.1	1.4	0.5
CCOC(=O)N1CCN(C(=O)c2cc(COc3c(F)cccc3F)on2)CC1	1.2	11.5*	3.1	7.8*	0.8	8.9*	5.7*
Cc1ccnc(NC(=O)c2cccc(S(=O)(=O)N3CCOCC3)c2)c1	0.4	10.9*	3.3	6.1*	-0.2	4.7*	2.8
Cc1ccc2cc3cc(C(=O)NC4CCCCC4)oc3nc2c1	0.0	1.1	-0.9	5.5*	-0.9	0.9	0.3
COc1c(OC(C)=O)ccc(/C=C/c2ccc3ccccc3n2)c1[N+](=O)[O-]	2.5	8.9	3.6	5.1*	0.2	11.8*	6.2*
O=C(Nc1c(-c2ccccc2)nc2ccccn12)c1ccco1	1.1	-2.3	-1.3	0.0	-1.6	.	.
CCC1CCc2sc(C(=O)NCC3CCCO3)cc2C1 (configuration not stated)	3.3	11.1*	0.7	10.0*	-0.2	7.3*	3.5*
CCSc1nnc(NC(=O)CCN2C(=O)C3CCCCC3C2=O)s1 (configuration not stated)	1.0	4.1	-0.1	4.8*	-1.0	3.5	1.7
C[C@@H]1COc2cc(Br)ccc2S(=O)(=O)N1Cc1cn(CC2CCCCC2)nn1	.	4.2	-1.7	-0.5	-0.8	.	.
O=C(Nc1ccccn1)c1cccc(S(=O)(=O)N2CCOCC2)c1	1.5	-0.5	-0.7	0.7	-1.0	.	.
CC(=O)c1ccc(-n2ccnc2)cc1	1.7	0.2	-2.2	0.0	-1.7	.	.
Oc1ccccc1C=Nn1c(-c2ccccc2F)n[nH]c1=S	.	2.3	-0.4	0.4	-0.4	.	.
SMILES	DAX1 inh-1	hgDAF12 agonist	hcDAF-12 act	DAX1 inh-2	ssDAF12 agonist	DAX1 conf	SF1 mutant ctr
COCCNC(=O)c1cc2c(-c3ccccc3F)nn(C)c2s1	0.0	-2.5	-0.9	-0.7	-0.4	.	.
O=C(CN1CCN(S(=O)(=O)c2ccc(Cl)cc2)CC1)NCC1(N2CCOCC2)CCCCC1	0.0	-0.6	-2.1	4.7*	-1.1	1.4	2.5
O=c1[nH]c(N/N=C\c2ccc3c(c2)OCO3)nc2ccccc12	2.8	13.1*	3.9	4.9*	0.6	6.5*	3.3*
Cc1ccc(C)c(NC(=O)c2ccc(CS(=O)(=O)Cc3ccccc3C)o2)c1	.	-3.8	-2.4	-1.4	-1.6	.	.
CC1CCCN(c2ccc3nc4ccccc4c(=O)n3n2)C1 (configuration not stated)	-2.1	10.8*	4.0	4.7*	-0.1	7.8*	3.5*
COc1ccc(C2C(C(=O)Nc3cc(OC)c(OC)c(OC)c3)CCC(=O)N2c2ccc(OC)cc2)cc1 (configuration not stated)	.	-0.1	-0.4	0.2	-1.1	.	.
Cc1ccc(OCc2cc(C(=O)N3CC4C[C@@H]5CC3C[C@H](C4)C5)no2)cc1C	1.9	11.0*	4.8	5.2*	0.1	2.1	3.6*
CSc1ccccc1OCc1cc(C(=O)N2CCCC(C)C2)no1 (configuration not stated)	1.7	12.0*	3.7	6.5*	0.1	8.3*	4.0*
Cc1nn(-c2ccccc2)c(C)c1C(=O)OCC(=O)Nc1ccccc1F	0.9	10.2	1.6	7.4*	0.2	7.0*	3.6*
Cc1ccnc(NC(=O)CNC(=O)c2sc3ccccc3c2Cl)c1	1.4	9.6	4.9	10.0*	0.0	11.2*	7.2*
CC(C)c1cc(C(=O)OCC(=O)NC2CCS(=O)(=O)C2)c(O)c(C(C)C)c1 (configuration not stated)	1.3	0.9	-0.5	0.6	-1.4	.	.
O=C1CCn2nc(-c3ccc(Cl)cc3)cc2N1	2.7	7.6	4.5	5.3*	1.0*	6.3*	4.3*
CC1CCN(CCCNC(=O)CCc2nnc3n(CCc4ccccc4)c(=O)c4ccccc4n23)CC1	-0.1	-2.6	1.3	5.7*	-1.4	-1.5	-0.2
C/C(=N/NC(=O)c1ccoc1C)c1cccs1	.	8.8	4.6	7.8*	-0.2	12.2*	7.3*

Bioassay records (PubChem)
